# Results: PubChem BioAssay (NCI)
# Compounds without any hit were thinned out: in the full panel of roughly 83,000, 20% have a hit.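 Step 1: grow cells in 96-well plates. Step 2: add test compound at a single concentration. Step 3: incubate 48 h. Step 4: record percent growth.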 Unmarked numbers belong to inactive results. The source made the active and inactive calls. Rule for the calls: active = growth percent below 10; inactive = the rest.
# System: T-47D breast
# Assay: NCI-60 one-dose screen, 48 h (100 = growth as untreated, 0 = no growth, -100 = all killed)
# Conditions: 10 µM unless noted
row,Structure (SMILES),growth
1,CCCCNc1ccc2c3c(cccc13)C(=O)N(c1cccc(-c3nn(-c4ccccc4)cc3-c3nc4ccccc4s3)c1)C2=O,101%
2,COc1ccc(-c2cc(-c3cc(OC)c(OC)c(OC)c3)[nH]c(=O)c2C#N)cc1,34.6%
3,COc1cc(C2CC(c3ccc(Cl)cc3)=Nc3c(N)nc(N)nc3N2)ccc1Oc1nc(Nc2ccc(F)cc2)nc(N(C)C)n1 (stereo not drawn),71.3%
4,O=C(O)CC1S/C(=N/N=C/c2nc3ccccc3s2)NC1=O (stereo not drawn),85.4%
5,Cc1ccc(S(=O)(=O)N(CCn2ccnc2[N+](=O)[O-])CCn2ccnc2[N+](=O)[O-])cc1,100%
6,N#CCc1nnc(NC(=O)c2ccc(-n3c(=O)[nH]c4ccccc4c3=O)cc2)s1,100%
7,O=C(N/N=C/c1ccc(Br)o1)c1[nH]c2ccc(Br)cc2c1-c1ccccc1,27.1%
8,COc1ccc(N=Nc2c(N)nn3c(-c4ccc([N+](=O)[O-])cc4)ccnc23)cc1,81.6%
9,Cn1cc(-c2cc(N)n3nc(-c4c[nH]c5ccc(Cl)cc45)cc3n2)c2cc(Br)cnc21,-50% (active)
10,CN1C(=O)C2(C(C#N)=C(c3ccc(Cl)cc3)Nc3c2c(-c2ccccc2)nn3-c2ccccc2)c2ccccc21 (stereo not drawn),84.6%
11,Cc1nn(-c2ccccc2)c2nc(C)n(C(=O)N/N=C/c3ccccc3)c(=O)c12,90.6%
12,CN1CCN(CCS(=O)(=O)Nc2cc(-c3ccc4ncnc(Nc5ccc(F)c(Cl)c5)c4c3)cnc2Cl)CC1,-6.97% (active)
13,COc1cc(C2CC(c3ccc(C(F)(F)F)cc3)=Nc3c(N)nc(N)nc3N2)ccc1Oc1nc(Nc2ccc(F)cc2)nc(N(C)C)n1 (stereo not drawn),57.8%
14,COc1ccc2[nH]c(=O)c(CSc3ccccc3Nc3nccc(-c4ccc5c(c4)OCO5)n3)cc2c1,52%
15,Cc1cc(=O)oc2cc(OCC(O)CNN3C(=O)c4cccc5c(N6CCN(C)CC6)ccc(c45)C3=O)ccc12 (stereo not drawn),109%
16,CC[C@]12C=CCN3CC[C@]4(C(=C(C(=O)OC)C1)Nc1cc(OC)c([C@@H]5[C@H]6O[C@H]6[C@@]6(CC)CC(C(=O)OC)=C7Nc8cc(OC)ccc8[C@@]78CCN5[C@@H]68)cc14)[C@@H]32,25.7%
17,C#CCCCNCCNc1ccnc2cc(Cl)ccc12,71%

row,Structure (SMILES),growth
1,CCOC(=O)/C(F)=C/C1CC1C(c1ccccc1)c1ccccc1 (stereo not drawn),70.7%
2,S=C(NCCc1ccccc1)Nc1ccc(OCc2nc3ccc(Cl)cc3[nH]2)cc1,34.9%
3,Cc1ccc(C(=O)C[n+]2cccc3c4ccccc4ccc32)cc1,43.8%
4,CCCn1c(NC(=O)c2cccc(C(N)=O)c2)nc2cc(CN3CCCCC3)ccc21,86.6%
5,CCC(=O)c1c2c(c3ccc4c5ccccc5ccc4n13)C(=O)c1ccccc1C2=O,87.2%
6,O=C1/C(=C/c2cnc(-c3ccccc3)s2)SC(=S)N1Cc1ccc2c(c1)OCO2,47.4%
7,O=c1[nH]c2ccccc2cc1COc1ccc(Nc2nccc(-c3ccc(Cl)cc3)n2)cc1,92.2%
8,O=C(/C=C1\C(=O)N(Cc2ccccc2)c2ccccc21)c1cc2ccccc2oc1=O,40.3%
9,COc1ccc(NC(=O)Cn2c(/C=C/c3cccc(Br)c3)nc3ccccc3c2=O)cc1,-16.6% (active)
10,O=c1ccc(Cn2c(C(F)(F)F)cc3c(Cl)ncnc32)c[nH]1,75.7%
11,CCCCC[C@@H]1C/C=C(\C)[C@@H](O)C(C)(C)C(=O)[C@@H](C)/C=C(\C)[C@@H]2C[C@H](O)C[C@](O)(CC(=O)O1)O2,13.5%
12,COc1cc(NC(=O)CSc2nnc(-c3ccc(-c4nc5ccc(Cl)cc5[nH]4)cc3)o2)cc(OC)c1OC,41.5%
13,Cc1ccc(C2CC(c3ccc(S(=O)(=O)NCCNc4nc(N(C)C)nc(N5CCOCC5)n4)cc3)=Nc3c(N)nc(N)nc3N2)cc1 (stereo not drawn),43.8%
14,CCCCNC(=S)Nc1ccc(OCc2nc3ccc(Cl)cc3[nH]2)cc1,22.2%
15,Nc1nn2c(-c3cc4cc(Br)ccc4oc3=O)ccnc2c1N=Nc1ccc(S(N)(=O)=O)cc1,77%
16,OCCn1cc(-c2nc3ccc4[nH]ncc4c3c3c2CCCC3)cn1,43.5%
